Among the data in PubChem BioAssay AID1851 (National Center for Advancing Translational Sciences (NCATS), 2009) are activity, negative = inhibition and AC50 values, retold here.

The AC50 is the concentration giving half of the maximal activity seen.

The whole screen tested about 16,000 compounds, of which about 5,100 (32%) were called active. Roughly 25% stayed inconclusive and do not appear here. The list shows a part of the results. Values without a mark were called inactive. The call rests on the fitted dose curve; in most records, active means well fitted curve in the direction sought with a large enough effect; inconclusive means small, poorly fitted or top-dose-only effect, or effect the other way; inactive means no such curve, though single readings can be large or run the other way.
On the % scale 0 is the no-effect control and ±100 the full control effect.

Sequence of Cytochrome P450 3A4 (Homo sapiens) (P08684 whole entry, looked up): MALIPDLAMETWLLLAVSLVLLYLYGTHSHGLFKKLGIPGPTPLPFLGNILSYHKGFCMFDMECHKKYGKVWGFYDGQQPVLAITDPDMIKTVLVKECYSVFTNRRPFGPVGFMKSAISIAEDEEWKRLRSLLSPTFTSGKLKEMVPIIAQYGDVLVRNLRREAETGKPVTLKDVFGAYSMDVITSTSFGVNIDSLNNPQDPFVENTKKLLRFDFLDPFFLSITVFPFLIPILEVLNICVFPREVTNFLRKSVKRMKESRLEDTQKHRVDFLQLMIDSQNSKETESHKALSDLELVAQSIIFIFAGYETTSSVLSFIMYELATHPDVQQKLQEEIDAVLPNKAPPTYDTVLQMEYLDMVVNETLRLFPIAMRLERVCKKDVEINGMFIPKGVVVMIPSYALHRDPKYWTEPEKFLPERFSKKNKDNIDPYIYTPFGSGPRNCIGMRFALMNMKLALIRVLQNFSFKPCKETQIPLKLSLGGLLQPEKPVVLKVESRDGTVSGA

This assay addresses Cytochrome P450 3A4 (Homo sapiens) (UniProt P08684). Put plainly: Cytochrome panel assay with activity outcomes. The note with it: recombinant CYP, pro-luciferin dealkylation, luminescence, p450-cyp3a4; series mostly up to 57.1 µM.
`COC(=O)[C@@H]1O[C@@H](SCCN)[C@@H](O)[C@H](O)[C@H]1O`: the activity, negative = inhibition was -3.54% [at 11.4 µM]. In the case of `Cc1cccc(CNc2ncnc3ccc(-c4cccc(C#N)c4)cc23)c1`, the AC50 entry was “inactive”. Turning to `COCCn1c(=O)c(-c2cn(C)c3ccccc23)nc2cnc(Oc3ccc(OC)cc3)nc21`, the AC50 was 3.98 µM (active). Same read-out and setting: to `C[C@H](C(=O)O)c1cccc(Oc2ccccc2)c1` belongs “inactive”. For `Cc1noc(NC(=O)Nc2ccccc2F)c1C#N`, the activity, negative = inhibition is -12.9% [at 11.4 µM].

With `CN(CC(=O)N1CCN(c2ccccc2)CC1)S(=O)(=O)c1cnc[nH]1`, the AC50 is 11.2 µM (active).

Consider `CC(=O)N[C@@H]1CONC1=O`, for which the activity, negative = inhibition was -3.29% [at 11.4 µM].

Consider `COC(=O)CNC(=O)CCCCC(=O)NCC(=O)OC`, for which the AC50 entry is “inactive”. The same measure, in the same setting: to `CCOc1ccc(C(C)=O)cc1N1C(=O)C2C3C=CC(C3=C(C)C)C2C1=O` (stereo unspecified) belongs 11.2 µM (active); to `COC(=O)c1ccc(NC(=O)Cn2nc(-c3ccncc3)nc2SCC(=O)Nc2nccs2)cc1`, 2 µM (active). For `COc1ccccc1CN1CC[C@@]2(CCCN(C(=O)c3cccn3C)C2)C1`, the half-maximal activity concentration (AC50) is 12.6 µM (active). On the same count and under the same terms, to `CN1CCN2c3ncccc3Cc3ccccc3C2C1` (stereo unspecified) belongs “inactive”; to `COc1cccc(-c2nc(Nc3ccncc3)c3ccccc3n2)c1`, 2.51 µM (active); to `Fc1ccccc1NC(=S)NCCc1ccccc1`, 12.6 µM (active).

For `C=CCOC(=O)C1=C(C)NC(SCC(=O)OCC)=C(C#N)C1c1ccc(C)cc1` (stereo unspecified), the AC50 is 2.24 µM (active). Consider `CCOC(=O)C1=C(C)NC2=C(C(=O)C(C(=O)OCC)C(c3ccc(OC)cc3)C2)C1c1ccccn1` (stereo unspecified), for which the activity, negative = inhibition is -13.7% [at 2.29 µM].

In the case of `O=C(CN(Cc1ccccc1)S(=O)(=O)c1ccc2c(c1)OCCO2)N/N=C/c1ccc(F)cc1`, the activity, negative = inhibition is 0.145% [at 2.29 µM].

For the compound `COc1ccc(/C=N/NC(=O)c2sccc2OCc2ccc(F)cc2)cc1OC`, the activity, negative = inhibition is -9.08% [at 2.29 µM]. As for `Cc1cccc(CNc2ncncc2-c2cccnc2)c1`, the concentration at half-maximal activity (AC50) is 0.631 µM (active). For `N[C@@H](Cc1c[nH]c2ccc([N+](=O)[O-])cc12)C(=O)O`, the activity, negative = inhibition was -8.71% [at 11.4 µM]. For `CN(C)c1ccc(-c2cncnc2Nc2ccccc2)cc1`, the AC50 was 0.631 µM (active). Turning to `N=C1SCC(=O)N1c1nc(-c2ccccc2)cs1`, the activity, negative = inhibition is 0.753% [at 2.29 µM]. With `Cc1ccc(NS(=O)(=O)c2ccc(OCC(=O)Nc3cccc([N+](=O)[O-])c3)c(C)c2)cc1`, the AC50 is 2 µM (active). Same read-out and setting: to `CCOC(=O)c1c(C)nc2c(c1-c1ccc(OC)cc1)C(=O)CC(C)(C)C2` belongs 10 µM (active).

For the compound `Cn1c(N)c(C(=O)CSc2ccc3c(c2)OCCO3)c(=O)n(C)c1=O`, the AC50 was 5.62 µM (active). Take `COC(=O)[C@@]1(Cc2ccc(F)cc2)[C@@H]2[C@@H](CC(=O)[C@H]2CC(=O)C(=O)N(C)C)CN1C(=O)c1ccccc1`: the AC50 is 6.31 µM (active). Turning to `N/C(=N\O)c1cn([C@@H]2O[C@@H](CO)[C@H](O)[C@@H]2O)c2ncnc(NO)c12`, the activity, negative = inhibition was -7.27% [at 11.4 µM]. As to `CC1(C)C(=O)C(c2ccccc2)=C2CN3C(=O)N(CCc4ccccc4)C(=O)C3(Cc3ccc(F)cc3)C=C21` (stereo unspecified), the half-maximal activity concentration (AC50) is 3.16 µM (active). The same measure, in the same setting: to `CCOC(=O)c1cnc2cc(-c3ccc(C(C)(C)C)cc3)nn2c1N` belongs “inactive”; to `COc1ccc2cc3cc(C(=O)Nc4ccc5c(c4)OCO5)oc3nc2c1`, 0.355 µM (active). Turning to `C[C@@H](CCC(=O)O)C(=O)O`, the activity, negative = inhibition was -7.96% [at 11.4 µM]. Take `c1ccc2c(CC3NCCN3)cccc2c1`: the activity, negative = inhibition was -5.75% [at 11.4 µM]. Regarding `CCc1cc2c(=O)c(-c3cnn(-c4ccccc4)c3)coc2c(CN2CCOCC2)c1O`, the activity, negative = inhibition was 12.2% [at 11.4 µM]. Turning to `N#Cc1cccc(-c2cncnc2NCc2ccccc2)c1`, the AC50 is 1.26 µM (active). Take `C=CCn1c(SCC)nc2sc3c(c2c1=O)CCc1ccccc1-3`: the activity, negative = inhibition is -8.25% [at 2.29 µM].

In the case of `CC(C)NC[C@@H](O)COc1cccc2ccccc12`, the AC50 result was “inactive”. In the case of `OC[C@H](S)CS`, the activity, negative = inhibition was -9.69% [at 11.4 µM]. With `Cc1cc(=O)[nH]c2c1c(C)nn2C1CCOC(C)(C)C1` (stereo unspecified), the AC50 entry is “inactive”. The same measure, in the same setting: to `Clc1ccccc1-c1cncnc1NCc1cccs1` belongs 0.501 µM (active); to `Cc1ccc(C(=O)C(OC(=O)COc2ccccc2C)c2ccccc2)cc1` (stereo unspecified), 10 µM (active); to `Cc1cc(C)c2c(=O)[nH]c(SCC(=O)N(C)C)nc2n1`, “inactive”.

As for `Cc1cccc(NC(=S)NC(=O)c2cc(-c3ccccc3)nc3ccccc23)c1`, the activity, negative = inhibition is -27.7% [at 11.4 µM]. As for `Cc1nc(NC(=O)c2ccco2)sc1-c1csc(Nc2ccc(Cl)cc2Cl)n1`, the AC50 was 5.01 µM (active). On the same count and under the same terms, to `COc1ccc(C(=O)NC(=S)NNC(=O)CCc2ccccc2)cc1` belongs 11.2 µM (active); to `O=C(c1ccncc1)N1CCC2(CCN(Cc3nccs3)CC2)CC1`, “inactive”. On the same count and under the same terms, the result for `Cc1[nH]nc(-c2ccc(OCc3cnn(-c4ccccc4)c3)cc2O)c1Oc1ccc(F)cc1` reads 14.1 µM (active); that for `Nc1nonc1-c1noc(CCCN2C(=O)c3ccccc3C2=O)n1`, 7.94 µM (active); that for `COc1cccc(Cn2c(NCc3cccnc3)nc3c2c(=O)n(C)c(=O)n3C)c1`, 3.16 µM (active). In the case of `C[C@@H](N1CCOCC1)[C@@](O)(c1ccccc1)c1ccccn1`, the activity, negative = inhibition was -13% [at 11.4 µM].

Consider `CCOC(=O)N1CCN(C(=O)C(CC)n2nc(C)c3sc4ccccc4c3c2=O)CC1` (stereo unspecified), for which the AC50 was 7.08 µM (active).

As to `CCc1cc(C(=O)OC)c(NC(=O)CCCC(=O)O)s1`, the AC50 entry was “inactive”. The same measure, in the same setting: the result for `Nn1c(SCC(=O)N2CCOCC2)nnc1-c1ccccc1Cl` reads “inactive”. On to `O=C(Cn1cc(C(F)(F)F)ccc1=O)N1CCN(S(=O)(=O)c2ccccc2)CC1`, for which the activity, negative = inhibition was -26.5% [at 11.4 µM].

As for `COc1cccc([C@H]2Oc3ccc(OC)cc3/C(=N\O[C@@H]3O[C@H](COC(C)=O)[C@H](OC(C)=O)[C@H](OC(C)=O)[C@H]3OC(C)=O)[C@@H]2O)c1`, the half-maximal activity concentration (AC50) is 3.16 µM (active). Turning to `NCCCCCc1nnc(SCc2ccccc2Cl)o1`, the AC50 entry is “inactive”. Still for that read-out and setting: the result for `OC[C@H]1NC[C@H](O)[C@@H](O)[C@H]1O` reads “inactive”. The same measure, in the same setting: to `CCC[C@@H]1C[C@@]1(CCC)C(NS(=O)(=O)c1cccc2cccnc12)c1ccc(Cl)cc1` (stereo partly specified) belongs 0.794 µM (active); to `O=c1onc(-c2cccs2)n1Cc1ccccc1`, “inactive”; to `FC(F)(F)c1ccccc1-c1cncnc1NCc1cccs1`, 0.251 µM (active). Still for that read-out and setting: to `COc1ccc(CNc2nc3ccccc3n2Cc2ccccc2)cc1OC` belongs 3.98 µM (active); to `COc1cccc(N=c2oc3c(C)ncc(CO)c3cc2C(N)=O)c1`, 17.8 µM (active). As for `Cc1ccc(C)n1CCN1CCN(CC(=O)Nc2cc(C(F)(F)F)ccc2Cl)CC1`, the AC50 was 25.1 µM (active). On the same count and under the same terms, the result for `O=C1c2cccnc2C(O)N1C1CCCCC1` (stereo unspecified) reads “inactive”; that for `CN(C)c1ncc2nc(-c3cccc(C#N)c3)c(=O)n(CCC#N)c2n1`, “inactive”. As to `COc1ccccc1-c1cc(C(=O)Nc2cc(C)n(Cc3ccc(Cl)cc3)n2)no1`, the AC50 was 15.8 µM (active). Same read-out and setting: to `Cc1ccc(S(=O)(=O)N(CC(=O)N/N=C/c2ccc(F)cc2)c2cccc3cccnc23)cc1` belongs 1.26 µM (active); to `O=C1CC[C@H](N2C(=O)c3ccccc3C2=O)C(=O)N1`, “inactive”; to `COc1ccc(C(=O)N2CCC[C@@]3(CCN(CC(C)C)C3)C2)cc1`, 7.94 µM (active). On the same count and under the same terms, the result for `CC(=O)c1c(C(C)=O)c(C)n(NC(=O)c2ccccc2Cl)c1C` reads “inactive”. Still for that read-out and setting: to `Cc1ccccc1C(=O)NNC(=O)c1ccoc1C` belongs “inactive”; to `CCCCCCCCCCCCCCCCCC(=O)O[C@H](CC(=O)O)C[N+](C)(C)C`, “inactive”. Regarding `O=C(N/C(=C/c1ccco1)C(=O)N1CCCCCC1)c1cccs1`, the AC50 is 14.1 µM (active).

Take `Cc1cccc2c(SCC(=O)NCC3CCCO3)nc(-c3ccc(F)cc3)nc12` (stereo unspecified): the AC50 result was “inactive”.

Turning to `COc1ccc2c(c1)c(CC(=O)O)c(C)n2C(=O)c1ccc(Cl)cc1`, the AC50 result was “inactive”. The same measure, in the same setting: to `COc1ccccc1C(=O)N/C(=C/c1ccc(Br)cc1)C(=O)NCC(=O)O` belongs 8.91 µM (active). Regarding `Cc1noc(C)c1-c1nc(NCCN2CCOCC2)c2ccccc2n1`, the AC50 was 12.6 µM (active). On the same count and under the same terms, the result for `CCCCN(C)C(=O)c1coc(=O)c2ccccc12` reads “inactive”; that for `CN(c1ccccc1)c1nc(-n2ccnc2)nc(-n2ccnc2)n1`, 0.891 µM (active); that for `CS(=O)(=O)Nc1cccc(-c2ccc3ncnc(NCc4cccnc4)c3c2)c1`, 0.398 µM (active). For the compound `Cc1cc2ccccc2n1CCNC(=O)c1ccccc1`, the AC50 is 3.98 µM (active). Take `CN(C)Cc1c[nH]c2nc[nH]c(=O)c12`: the activity, negative = inhibition was -2.68% [at 11.4 µM]. Same read-out and setting: to `COc1cc(C)ccc1OCCOc1cc(C)ccc1Cl` belongs 5.86% [at 2.29 µM]. Take `O=C(Nc1cc(C(F)(F)F)ccc1N1CCCCC1)c1ccc(Br)o1`: the AC50 result is “inactive”. On the same count and under the same terms, to `O=C(OC(C(=O)NC1CCCC1)c1ccncc1)C1=Cc2ccccc2OC1` (stereo unspecified) belongs 3.98 µM (active); to `COc1ccc(C(=O)N2CCC3(CCCN(C(=O)Nc4cccc(F)c4)C3)CC2)cc1`, 12.6 µM (active); to `CC(=O)Nc1ccc(S(=O)(=O)N=S(C)C)cc1`, “inactive”. `CCn1c(=O)[nH]c2cc(Cl)c(Cl)cc21`: the AC50 was 12.6 µM (active).

Regarding `COc1ccc2[nH]cc(CCNc3ccnc(-c4ccc(N(C)C)cc4)n3)c2c1`, the concentration at half-maximal activity (AC50) is 5.01 µM (active). With `COc1nc(Oc2ccc(/C=N/O)cc2)nc(N(C)C)n1`, the activity, negative = inhibition was -3.18% [at 2.29 µM]. Take `COc1ccc(NC(=O)CSc2nc(-c3ccc(C)cc3)cc(C(F)(F)F)c2C#N)cc1`: the activity, negative = inhibition is 0.258% [at 2.29 µM].

With `C/C(=N\NC(=O)c1ccc(Cl)cc1)c1cccc(NC(=O)C(C)C)c1`, the half-maximal activity concentration (AC50) is 15.8 µM (active).
